Screens (PubChem)
Most compounds without a hit are left out; they make up all but 5.4% or so of the library.
VACV Venus inh: qHTS for Stage-Specific Inhibitors of Vaccinia Orthopoxvirus: Venus Reporter Primary qHTS; Vaccinia virus Venus reporter expression, fluorescence; Potency, µM (series often up to 36.5 µM), for inactives: at the top dose activity change, negative = inhibition, actives largely listed as inhibitors; actives 0.46% (n = 330,000); calls by dose curve; tested in A549 cells; note: nearly all actives have a fitted effect of over 30% in size
MARV entry inh: qHTS for inhibitors of binding or entry into cells for Marburg Virus | Marburg virus pseudotyped entry inhibition, cell reporter | actives 1.8% (n = 300,000) | AID 540276, 2011 | Potency, µM (highest dose often 37.8 µM), for inactives: top-dose activity change, negative = inhibition, actives largely listed as inhibitors; calls by dose curve; tested in HEK293 cells
Lassa entry inh: qHTS for Inhibitors of binding or entry into cells for Lassa Virus | Potency, µM (top dose mostly 37.9 µM), inactives show at the top dose activity change, negative = inhibition, usual class: inhibitors | AID 540256, 2011 | Lassa virus pseudotype entry inhibition, cell reporter | actives 1.2% (n = 300,000); calls by dose curve; tested in HEK293 cells; note: nearly all actives have a fitted effect of over 50% in size
FMDV antiviral: High Throughput Screening for Foot and Mouth Disease Virus Antivirals | FMDV antiviral cell-based qHTS | Potency, µM (highest dose often 57.9 µM), without a hit: at the top dose activity change, negative = inhibition, most hits filed as inhibitors | AID 1159524, 2015 | actives 1.2% (n = 410,000); calls by dose curve; tested in HEK293T cells; note: read-out not given here; nearly all actives have a fitted effect of over 45% in size
Vaccinia mCherry: qHTS for Stage-Specific Inhibitors of Vaccinia Orthopoxvirus: mCherry Reporter Primary qHTS; actives 0.63% (n = 310,000); AID 720579, 2013; Potency, µM (series often up to 36.5 µM), for the others: top-dose activity change, negative = inhibition, usual class: inhibitors; Vaccinia virus mCherry reporter infection, fluorescence; calls by dose curve; tested in A549 cells; note: nearly all actives have a fitted effect of over 35% in size
Sm TGR inh: qHTS Assay for the Inhibitors of Schistosoma Mansoni Peroxiredoxins; actives 3% (n = 360,000); Potency, µM (doses to about 114 µM), for the others: at the highest dose activity change, negative = inhibition, actives largely listed as inhibitors; AID 485364, 2010; Schistosoma mansoni thioredoxin glutathione reductase (TGR), Q962Y6; purified TGR, DTNB reduction, TNB absorbance 405 nm; active = well fitted inhibition curve with a large enough effect; inconclusive = small, poorly fitted or top-dose-only effect; inactive = no such curve, though single readings can be large or run the other way; note: nearly all actives have a fitted effect of over 60% in size
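Kinetic colorimetric format: TGR-catalysed, NADPH-driven DTNB reduction monitored via TNB absorbance. Enzyme dispensed at 20 nM; compound exposure 15 min at room temperature before reaction start.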
Numbers without * were called inactive; [ ] = dose if it differs, or a comment. % is set by controls: 0 for no effect and ±100 for the full control effect; potency is the fitted concentration of half-maximal effect.

How did CC1(C)CC(=O)C(CC2C(=O)CC(C)(C)CC2=O)C(=O)C1 do in these assays?
VACV Venus inh: -12.0%; MARV entry inh: -1.9%[46.1 µM]; Lassa entry inh: 12.3%; FMDV antiviral: -12.0%; Vaccinia mCherry: inactive; Sm TGR inh: 2µM*

What do the screens show for `CCOC(=O)C1=C(C)OC(N)=C(C#N)C1c1cc(SCC)oc1C` (stereo not drawn)?
VACV Venus inh: -16.9%; MARV entry inh: -12.8%[46.1 µM]; Lassa entry inh: 4.1%[46.1 µM]; FMDV antiviral: -11.8%; Vaccinia mCherry: -33.1%; Sm TGR inh: 44.7µM*

Results for CC(C)(C)OC(=O)NCCCCCNC(=O)c1nc[nH]c1C(=O)NCCCCCNC(=O)OC(C)(C)C ?
VACV Venus inh: inconclusive; FMDV antiviral: 12.6µM*; Vaccinia mCherry: inconclusive

What do the screens show for `CC(C)CC(COCc1cccc(Cl)c1)N1CCN(C(=O)c2ccc(C(F)(F)F)cc2)CCC1=O` (stereo not drawn)?
VACV Venus inh: -29.8%; MARV entry inh: inconclusive; Lassa entry inh: 10.3µM*; FMDV antiviral: inconclusive; Vaccinia mCherry: inactive; Sm TGR inh: -15.9%

Results for Cc1[nH]nc(Nc2ccccc2)c1[N+](=O)[O-] ?
MARV entry inh: 13.3%; Lassa entry inh: inconclusive; FMDV antiviral: 23.6%; Sm TGR inh: 0.0%

Results for CCOC(=O)c1cc(-c2ccc(OC)cc2)n(CCC(=O)NC2CCCCC2)c1C ?
VACV Venus inh: -3.8%; Lassa entry inh: -16.5%[46.1 µM]; FMDV antiviral: 3.4%; Vaccinia mCherry: 1.0%; Sm TGR inh: 6.0%

How did O=[N+]([O-])c1ccc(S(=O)(=O)NCCN2CCOCC2)cc1 do in these assays?
VACV Venus inh: -1.8%; MARV entry inh: 0.0%[46.1 µM]; Lassa entry inh: 0.9%; FMDV antiviral: 0.6%; Vaccinia mCherry: inactive; Sm TGR inh: 12.8%

Results for Cc1ccc(N(CC(=O)NCc2ccco2)S(=O)(=O)c2ccccc2)cc1 ?
MARV entry inh: -13.7%; Lassa entry inh: -2.7%; FMDV antiviral: 23.5%; Sm TGR inh: 25.1µM*

What do the screens show for `O=[N+]([O-])/C=C/c1cn(Cc2ccccc2)c2ccccc12`?
VACV Venus inh: -18.5%; MARV entry inh: inconclusive; Lassa entry inh: -29.8%; FMDV antiviral: -40.1%; Sm TGR inh: -17.7%

How did Cc1cc(N(C)C)cc(C)c1/C=C/c1cc[n+](C)c2ccccc12 do in these assays?
VACV Venus inh: -22.6%; Vaccinia mCherry: -26.6%

How did C=CCC[C@H](Cc1ccc(F)cc1)C(=O)OC[C@@H](NC(=O)[C@@H](CC=C)CC(=O)N[C@@H](CO)Cc1ccccc1)C(C)(C)C do in these assays?
VACV Venus inh: 10µM*; FMDV antiviral: -1.4%; Vaccinia mCherry: inconclusive

What do the screens show for `CCOC(=O)N1CCc2c(sc(NCc3sccc3C)c2C(=O)Nc2ccc(OC)cc2OC)C1`?
VACV Venus inh: -0.2%; Lassa entry inh: inconclusive; FMDV antiviral: 31.6µM*; Vaccinia mCherry: -7.9%; Sm TGR inh: inconclusive

Results for Cc1cccc(NCCC(=O)c2ccc([N+](=O)[O-])cc2)c1C ?
VACV Venus inh: 0.0%; MARV entry inh: inconclusive; Lassa entry inh: -14.2%[46.1 µM]; FMDV antiviral: -0.1%; Vaccinia mCherry: inconclusive

Results for CCCCOc1ccc(C(=O)NCCc2sc3nc(-c4ccc(OC)cc4)nn3c2C)cc1 ?
VACV Venus inh: -8.2%; Lassa entry inh: 1.0%[46.1 µM]; FMDV antiviral: -9.6%; Vaccinia mCherry: -10.0%; Sm TGR inh: 9.4%

What do the screens show for `C/C(=N\NC(=O)c1ccccc1OCCOc1ccccc1)c1ccccc1F`?
VACV Venus inh: -25.0%; MARV entry inh: 11.2µM*; Lassa entry inh: inconclusive; FMDV antiviral: -21.4%; Vaccinia mCherry: inconclusive; Sm TGR inh: -2.4%

What do the screens show for `CCn1c(SCC(=O)N/N=C/c2cc(OC)c(OC)c(OC)c2)nc2ccccc21`?
VACV Venus inh: -14.7%; MARV entry inh: inconclusive; Lassa entry inh: -16.2%; FMDV antiviral: 25.1µM*; Vaccinia mCherry: -4.9%; Sm TGR inh: 3.7%

Results for CCOc1ccc(CCNC(=O)Cn2c(-c3cccs3)cc3cc(F)ccc32)cc1OCC ?
VACV Venus inh: inconclusive; MARV entry inh: inconclusive; Lassa entry inh: 11.2µM*; FMDV antiviral: -42.4%; Vaccinia mCherry: inconclusive; Sm TGR inh: 8.1%

Results for COc1ccc(-n2c(SCc3ccccc3F)nc3c([nH]c4ccccc43)c2=O)cc1 ?
VACV Venus inh: -10.1%; Lassa entry inh: 6.4%[46.1 µM]; FMDV antiviral: 0.0%; Vaccinia mCherry: -4.6%; Sm TGR inh: 6.5%

What do the screens show for `S=C(NCCCN1CCOCC1)N1CCN(c2nc(-c3ccc(Cl)cc3)cs2)CC1`?
MARV entry inh: inconclusive; Lassa entry inh: 16.4µM*; FMDV antiviral: 12.6µM*; Sm TGR inh: 6.3%

Results for COc1cc(C(=O)NCc2ccc3c(c2)CCN3C(=O)c2ccc(Cl)cc2)cc(OC)c1OC ?
VACV Venus inh: -15.2%; Lassa entry inh: -15.9%[46.1 µM]; FMDV antiviral: inconclusive; Vaccinia mCherry: inconclusive; Sm TGR inh: 8.8%

What do the screens show for `Cc1ccc2[nH]c(O)c(N=Nc3ccc(S(N)(=O)=O)cc3)c2c1`?
Lassa entry inh: 3.97µM*

How did CCN(CC)C1=N/C(=C\c2ccc(OC)cc2)C(=O)N1c1ccccc1 do in these assays?
VACV Venus inh: 13.7%; MARV entry inh: inconclusive; Lassa entry inh: 0.891µM*; FMDV antiviral: inconclusive; Vaccinia mCherry: inconclusive; Sm TGR inh: 6.5%

Results for Cc1cc(C)cc(NC(=O)c2cc(C)nc3c2c(C)nn3-c2ccccc2)c1 ?
VACV Venus inh: 12.5%; Lassa entry inh: inconclusive; FMDV antiviral: -1.8%; Vaccinia mCherry: 1.2%; Sm TGR inh: 9.1%

What do the screens show for `CCOC(=O)c1c(C)oc2ncnc(Nc3ccc(OC)cc3OC)c12`?
VACV Venus inh: 1.8%; MARV entry inh: 1.1%[46.1 µM]; Lassa entry inh: 8.2%[46.1 µM]; FMDV antiviral: -4.9%; Vaccinia mCherry: 5.1%; Sm TGR inh: 3.9%

How did CSc1nnc(C)c(=O)n1COC(=O)c1ccc([N+](=O)[O-])cc1 do in these assays?
VACV Venus inh: 13.3%; MARV entry inh: 14.5%[46.1 µM]; Lassa entry inh: -11.8%[46.1 µM]; FMDV antiviral: -10.4%; Vaccinia mCherry: inactive; Sm TGR inh: inconclusive

How did N#CC1=C2SCC(O)(c3ccccc3)N2C(=O)CC1c1ccccc1F (stereo not drawn) do in these assays?
MARV entry inh: inconclusive; Lassa entry inh: inconclusive; FMDV antiviral: inconclusive; Sm TGR inh: -21.3%

What do the screens show for `CSc1nnc(C(C)(C)C)c(=O)n1N/C=C1\C(=O)CCC2=C1CCCC2`?
MARV entry inh: 3.1%[46.1 µM]

What do the screens show for `CC(C)CC(=O)N1c2nc(C(C)C)nn2C2(CCCCC2)[C@@H]2CCCC[C@@H]21`?
VACV Venus inh: -2.5%; MARV entry inh: 13.1%[46.1 µM]; Lassa entry inh: 9.2%[46.1 µM]; FMDV antiviral: 0.0%; Vaccinia mCherry: -1.6%; Sm TGR inh: -2.2%
